From PubChem BioAssay (EPA / NIEHS)
Some compounds were tested as several samples or in several runs, with calls that do not always agree. The source made the active and inactive calls. How the source made its calls: active means hit-call score of the fitted dose curve at least 0.9, where 1 is the maximum; inactive means score below 0.9.

read-out: ABC Transporter (ABCB1), ABCB1 (gene 5243); experiment: LTEA_HepaRG_ABCB1: Life Technologies and Expression Analysis (LTEA) Assay for ABC Transporter (ABCB1) using HepaRG (AID 2283460); details: mRNA level, 48 h; actives raise or lower the signal
Description: LTEA_HepaRG is a cell based, multiplexed-readout assay that uses HepaRG, a human liver cell line, with measurements taken at 48 hours after chemical dosing on a 96-well plate.LTEA_HepaRG_ABCB1 is one of 102 assay component(s) measured in the LTEA HepaRG cell culture assay. It is a marker of Steatosis/NR mediated transport.Data from the assay component LTEA_HepaRG_ABCB1 was analyzed into 1 endpoint. This assay endpoint, LTEA_HepaRG_ABCB1, was analyzed with bidirectional fitting relative to DMSO as the negative control and baseline of activity. Using a type of inducible reporter, measures of mRNA induction for gain or loss-of-signal activity can be used to understand regulation of transcription factor activity. To generalize the intended target to other relatable targets, this assay endpoint is annotated to the transporter intended target family, where the subfamily is ABC transporter.
A total of 1060 chemcials from the ToxCast library were tested in eight-point concentration-response experiments. Cell culture and cytotoxicity assays were conducted at Thermo Fisher Scientific's Custom Services facility (Madison, WI). A single lot of human HepaRG cells (Thermo Fisher Scientific, Frederick, MD) was used for the cell culture experiments. 96-well format collagen type I coated plates of human HepaRG cells were prepared using established methods. Briefly, cryopreserved HepaRG cells were thawed, plated at a density of approximately 100,000 cells/well in HepaRG Thaw, Plate, and General Purpose media (HPRG770, Thermo Fisher Scientific), and incubated for 48 hours. 0.5% DMSO was selected as vehicle control to balance the requisite need of DMSO in HepaRG cultures to maintain differentiation (for example, baseline metabolism, proportions of hepatocytes vs. cholangiocytes), while enabling further hepatic receptor pathway activation (for example, PXR and CAR) in response to chemical exposure. 48 hours after plating, the culture medium was replaced with HepaRG Serum-Free Incudtion Media. Cells were exposed to each test chemical in duplicate and maintained in CO2 incubators for another 48 hours. Chemical plates were thawed to room temperature and 200x concentrations of treatment groups were prepared. 8-point conentration-reponse curves were made with the highest exposure at 100 uM, followed by half-log dilutions, all in 0.5% DMSO. Each test plate contained variouse controls, induction positive controls (1mM phenobarbital), cytotoxicity positive controls ([…] aflatoxin B1), vehicle controls (0.5% DMSO), and total lysis controls (0.5% DMSO). Cell morphology images were taken using an Essen IncuCyte FLR automated microscope, with six 96-well plates imaged in about 24 minutes. Images were captured and exported and JPEG files. Spent culture media was transfered to black-well plates for the LDH assay, and remaining media was sorted at -80 C for later use. Cells were treated with RLT buffer and frozen until shipped for gene expression analysis. Total RNA was isolated from the cell suspension in 75 uL of Buffer RLT (Qiagen, Germantown, MD 20874) by Quintiles/Expression Analysis (Durham, NC) using a custom isolation procedure. Total RNA from each plate well was transferred to a preamplification plate. Fluidigm's 96.96 Dynamic ArrayTM (Fluidigm, Amsterdam, the Netherlands) technology was used for gene expression analyses by quantitative reverse transcription polymerase chain reaction (qRT-PCR, performed by Quintiles/Expression Analysis, Durham, NC)89. Standard TaqManTM Assays (Applied Biosystems/ThermoFisher Scientific, Foster City, CA) were used to assess the expression of 93 genes selected based on their selectivity and sensitivity to important hepatic receptors known to be modulated by environmental chemicals; importance in human hepatocyte functionality; and hepatotoxicity. […]

Row | SMILES | AC50 | outcome
1 | O=[N+]([O-])c1ccc(O)c([N+](=O)[O-])c1 | 13.6 µM (active) | 
2 | C[C@@H]1C[C@@H]([C@H](O)CC2CC(=O)NC(=O)C2)C(=O)[C@@H](C)C1 | 83.5 µM (active) | 
3 | CN(C)N=O |  | inactive
4 | O=C1C2(Cl)C3(Cl)C4(Cl)C(Cl)(Cl)C5(Cl)C3(Cl)C1(Cl)C5(Cl)C24Cl (configuration not stated) | 91.8 µM (active) | 
5 | C=CC(=O)OCCCCCC(C)C |  | inactive
6 | C[C@]12CCC(=O)C[C@@H]1CC[C@@H]1[C@@H]2CC[C@]2(C)[C@@H](O)CC[C@@H]12 |  | inactive
7 | O=C(Nc1ccc2[nH]ccc2c1)c1cc2cc(F)ccc2n1Cc1cccc(F)c1 | 90.3 µM (active) | 
8 | CC(C)(c1ccccc1)c1ccc(O)c(C(C)(C)c2ccccc2)c1 | 22.1 µM (active) | 
9 | Cn1sc(Cl)cc1=O |  | inactive
10 | CCN1CCC2(CC1)COc1cc3c(cc12)N(C(=O)c1ccc(-c2ccc(-c4nnc(C)o4)cc2C)cc1)CC3 | 17.4 µM (active) | 
11 | O=C(O)C(F)(F)C(F)(F)C(F)(F)C(F)(F)C(F)(F)C(F)(F)F | 0.101 µM (active) | 
12 | CC(C)(C)CC(C)(C)c1ccc(O)cc1 |  | inactive
13 | CC(=O)[O][Hg][c]1ccccc1 | 24.1 µM (active) | 
14 | CC12CC1(C)C(=O)N(c1cc(Cl)cc(Cl)c1)C2=O (configuration not stated) | 8.58 µM (active) | 
15 | CCC(=O)C(CC(C)N(C)C)(c1ccccc1)c1ccccc1 (configuration not stated) |  | inactive
16 | CCOP(=S)(OCC)SCSP(=S)(OCC)OCC |  | inactive

Row | SMILES | AC50 | outcome
17 | O=C(O)C(Cl)(Cl)Cl |  | inactive
18 | CCCCCCCCc1ccc(O)cc1 |  | inactive
19 | CCOP(=S)(OCC)Oc1nc(Cl)c(Cl)cc1Cl |  | inactive
20 | Cc1ccccc1N |  | inactive
21 | Oc1cccc2cccnc12 |  | inactive
22 | ClC1(Cl)C2(Cl)C3(Cl)C4(Cl)C(Cl)(Cl)C5(Cl)C3(Cl)C1(Cl)C5(Cl)C24Cl (configuration not stated) |  | inactive
23 | COc1cc(-c2ccc(N)c(OC)c2)ccc1N | 50 µM (active) | inactive
24 | CC(C)(C)c1cc(O)ccc1O |  | inactive
25 | CC(C)(OO)c1ccccc1 |  | inactive
26 | ClCC(Cl)CCl |  | inactive
27 | O=c1[nH]c(=O)[nH]c(=O)[nH]1 |  | inactive
28 | CCC(C)(C)c1ccc(O)c(C(C)(C)CC)c1 |  | inactive
29 | NC(=O)O |  | inactive
30 | C=C(C)C(=O)[O][Sn]([CH2]CCC)([CH2]CCC)[CH2]CCC | 3.08 µM (active) | 
31 | O=C(O)C(F)(F)C(F)(F)C(F)(F)C(F)(F)C(F)(F)C(F)(F)C(F)(F)C(F)(F)C(F)(F)C(F)(F)F |  | inactive
